The list is not random: actives were taken first. Their share in the collection is about 1.5%.
V-ATPase pH – alters yeast V-ATPase proton transport. AID 504577. response, % at 10 µM. S. cerevisiae, pHLuorin cytosolic pH fluorescence. actives 0.37% (n = 350,000); in the data active means response mostly above about 7.3%, no sharp cut-off; inactive means mostly below about 5.4%; further: actives read high
CRFBP-R2 block – CRF-BP/CRF-R2 complex antagonism | actives 0.59% (n = 350,000) | inhibition, % at 11.8 µM | HEK293 CRF-R2/CRF-BP, CRF-induced calcium fluorescence;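 active means inhibition of the ligand-induced calcium signal above about 50% at the single tested concentration, limit read from the data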
CRFBP-R2 agonist – CRF-BP/CRF-R2 complex agonism. HEK293 CRF-R2/CRF-BP, calcium dye fluorescence (FLIPR); percent of saturating CRF peptide response. activation, % at 13.2 µM. actives 0.46% (n = 350,000). AID 588473;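 active means activation of at least 50%, plus an integration ratio under a set limit after plate pattern correction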;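 further: plate controls were neutral control wells without compound for no effect and CRF at EC100 for full effect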
NTR1 agonist – NTR1 (human) agonism. P30989. NTR1-U2OS beta-arrestin-GFP spot imaging, agonist mode. activation, % at 20 µM. actives 0.17% (n = 330,000). AID 493036;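 active means activation at or above 40% of the spot to cytoplasm intensity ratio, with at least 20 cells analyzed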;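 further: 0% = DMSO without peptide and 100% = 100 nM NTR1 peptide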
Target sequence (P30989 whole entry, looked up): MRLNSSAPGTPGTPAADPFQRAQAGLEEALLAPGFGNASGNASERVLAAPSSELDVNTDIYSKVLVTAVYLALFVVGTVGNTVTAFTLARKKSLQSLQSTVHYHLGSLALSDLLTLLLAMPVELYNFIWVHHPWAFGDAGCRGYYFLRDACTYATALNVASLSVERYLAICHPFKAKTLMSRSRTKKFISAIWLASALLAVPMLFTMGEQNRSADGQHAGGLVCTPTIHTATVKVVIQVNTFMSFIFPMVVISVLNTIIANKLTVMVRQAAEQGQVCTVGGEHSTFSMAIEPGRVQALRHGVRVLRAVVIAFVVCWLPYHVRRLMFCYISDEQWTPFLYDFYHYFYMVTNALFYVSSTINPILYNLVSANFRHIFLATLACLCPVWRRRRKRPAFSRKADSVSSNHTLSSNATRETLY
Numbers without * were called inactive; nt = no result shown.

SMILES	V-ATPase pH	CRFBP-R2 block	CRFBP-R2 agonist	NTR1 agonist
COc1ccc(NC(=O)CCCCC(=O)Nc2ccc(OC)cc2OC)c(OC)c1	-1	59*	2	1
O=S(=O)(Nc1ccc2c(c1)CCC2)c1cccs1	-5	52*	1	-3
COc1ccc(N2CCN(CCCNC(=O)CN3CCN(Cc4ccccc4C)C3=O)CC2)cc1	4	56*	6	-1
CS(=O)(=O)N(CC(=O)NCCSC1CCCCC1)c1ccc2c(c1)OCO2	24*	-5	2	1
Cn1ccc(C(=O)Nc2sc3c(c2C(N)=O)CCCCC3)n1	-4	78*	0	1
Cc1cc(C(=O)N2CCN(c3ccc([N+](=O)[O-])cc3)CC2)co1	2	59*	0	-1
CCOC(=O)C1=C(C)N=c2s/c(=C\c3ccc(O)c([N+](=O)[O-])c3)c(=O)n2C1c1ccccc1OC (stereo unspecified)	-2	30	-1	9
N#Cc1ccc(CSC2=NCCN2)cc1	2	104*	-1	0
CCC(=O)N(c1nnc(SCC(=O)c2ccc[nH]2)s1)C1CC1	18*	-10	-2	2
COc1ccccc1C1C(C(=O)c2sc(C)nc2C)=C(O)C(=O)N1CCN1CCOCC1 (stereo unspecified)	2	94*	-2	-1
O=C(NCCc1cccnc1)C1CCC(=O)N(Cc2ccc(Cl)cc2)C1 (stereo unspecified)	2	104*	1	0
CC(C)(C)OC(=O)N[C@H]1C=C[C@@H](OC(=O)CC(=O)OCC(F)(F)F)C1	-3	-5	-4	0
O=C1c2ccccc2-c2onc3ccc(NCCCn4ccnc4)c1c23	nt	-166	194*	-2
CCOc1ccc(NS(=O)(=O)c2ccc(NC(=O)[C@@H]3CCCC[C@@H]3C(=O)O)cc2)cc1	5	-225	189*	0
Cc1onc(-c2ccccc2)c1C(=O)NNC(=S)NC(=O)/C=C/c1ccccc1	-4	-26	66*	11
CCOc1ccc(C(=O)OCC(=O)N2CCCC2)cc1OCC	4	2	0	0
CC1(C)CSC(=NCc2ccccc2)N1C(=O)c1cccc([N+](=O)[O-])c1	0	-95	273*	2
CCN(CC)c1ccc2cc(-c3nc(-c4ccc(OC)cc4)cs3)c(=O)oc2c1	nt	-404	338*	-6
CCN1/C(=C/c2ccc3cc(C)ccc3[n+]2CC)Sc2cc(C)c(C)cc21	4	-155	184*	-4
O=C(c1cc(Cl)nc2ccccc12)N1CCN(S(=O)(=O)c2cccc(F)c2)CC1	-3	42	-1	1
CC(=O)NC(Cc1ccc(C)cc1)C(=O)NC1CCN(c2ncccc2[N+](=O)[O-])CC1 (stereo unspecified)	-4	60*	-3	1
O=C(O)c1ccccc1C(=O)NCc1ccc2c(c1)OCO2	-5	-11	-1	0
COc1ccc(/C=C2\CCC/C(=C\c3ccc(OC)c(OC)c3OC)C2=O)c(OC)c1OC	0	69*	-2	7
Cc1nnc(N/N=C/c2cc([N+](=O)[O-])c(N3CCC(C)CC3)cc2N2CCC(C)CC2)n1N	2	-26	-1	4
CC(=O)Nc1nc(C2CC2)cc(-c2ccccc2)c1C#N	-2	14	0	-1
SMILES	V-ATPase pH	CRFBP-R2 block	CRFBP-R2 agonist	NTR1 agonist
COc1ccc(NC(=O)N2CCCC(C(=O)NCCc3ccccc3)C2)cc1 (stereo unspecified)	1	8	-1	-1
O=C(Nc1ccc(Cl)cc1C(F)(F)F)c1ccccc1	1	-11	0	0
C[C@@H]1CN(C(=O)c2nc3ccc(Cl)cn3c2CN2CCc3sccc3C2)C[C@H](C)O1	13*	-10	0	-2
Cc1ccc(/C=C2/SC(=S)N(c3ccc(S(=O)(=O)Nc4nccs4)cc3)C2=O)cc1	-1	59*	-1	10
CCCCNC(=O)c1cn(CC)c2ccc(S(=O)(=O)N3CCCCCC3)cc2c1=O	-2	60*	2	2
O=C(C[C@H]1C[C@H](C(=O)N2CCCCC2)[C@@]2(CCc3ccccc3)c3[nH]c4ccc(Cl)cc4c3CCN2C1=O)NCCN1CCOCC1	-2	-3	57*	0
c1cnc(N2CC[N+]3(CCCC3)CC2)nc1	0	1	-1	-1
Cc1ccc(Cl)cc1N(CC(=O)N1CCOCC1)S(C)(=O)=O	0	74*	1	0
Clc1nssc1=Nc1ccccc1	0	12	0	nt
Oc1ccc2ccccc2c1/C=N/Nc1ccccc1	-3	-5	-2	2
O=c1cc[nH]c2c(Cl)cccc12	0	92*	-2	0
CC(=O)N/N=C/c1cc(C(C)C)cc(/C=N/NC(C)=O)c1O	2	-47	92*	1
C=CCn1c(SCc2ccc(F)cc2)nc2c1c(=O)[nH]c(=O)n2C	1	62*	-3	2
CCC(CC)=NNc1cccc([N+](=O)[O-])c1	-3	12	0	-1
O=C(Nc1nnc(COc2ccc(Cl)cc2)s1)c1ccc([N+](=O)[O-])cc1	-3	-14	4	-1
COC(=O)c1ccc(CNC(=O)COC(=O)CCC(=O)c2ccc(F)cc2)cc1	0	3	-1	-1
CC(=O)C1(O)C(C)CC2C3CC(F)C4(O)CC(O)CCC4(C)C3CCC21C (stereo unspecified)	-2	-1	3	nt
CC(C)Sc1snnc1-c1ccccc1	-2	54*	-1	1
COc1ccc(/C=C2\CCC(C3CCCC3)C2=O)c(OC)c1 (stereo unspecified)	1	-1	0	8
COc1ccc(CCN2C(=O)CC(Cc3ccccc3)C2=O)cc1OC (stereo unspecified)	1	79*	6	0
O=C1Cc2cc(NS(=O)(=O)c3ccc([N+](=O)[O-])cc3)cc3c2N1CCC3	2	-2	0	1
CC(C)c1ccc(S(=O)(=O)c2nnn3c2nc(N2CCCCC2)c2ccccc23)cc1	2	37	0	3
O=Nc1c(O)n(Cc2ccc(Cl)cc2)c2ccccc12	-4	-27	0	5
O=C(C1CC(=O)N(c2ccc(Cl)cc2)C1)N1CCOCC1 (stereo unspecified)	1	4	0	1
CN1/C(=C\C=C2/SC(=S)N(CC(=O)O)C2=O)C(C)(C)c2ccccc21	-1	-185	263*	-2
SMILES	V-ATPase pH	CRFBP-R2 block	CRFBP-R2 agonist	NTR1 agonist
COc1cccc2sc(NN)nc12	5	10	-5	0
CCCN1CCc2c(sc(NC(=O)c3ccc(S(=O)(=O)N(C)c4ccccc4)cc3)c2C(=O)NC)C1	-1	-63	63*	-1
COc1ccc(/C=C/c2c([N+](=O)[O-])c(=O)n(C)c(=O)n2C)cc1O	-1	52*	1	2
CCN(CC)C(=O)C1=C(C)N(Cc2ccc(OC)cc2)C(=O)C(CC(=O)NC(c2ccccc2)c2ccccc2)C1 (stereo unspecified)	2	8	-2	nt
CN(C)CCNc1ccc2ncn3c4ccc(O)cc4c(=O)c1c23	-11	-60	75*	nt
Cc1ccc(S(=O)(=O)N2CCN(c3ccccc3)CC2)cc1C(=O)NC1CCCCC1	2	2	2	1
C[C@H](NC(=O)c1nc[nH]c1C(=O)NCc1ccc(CNC(=O)OC(C)(C)C)cc1)c1ccccc1	1	9	2	19
COc1cc(-c2n[nH]c(=S)n2/N=C/c2cccn2C)cc(OC)c1OC	2	-18	104*	1

Screening data: PubChem, several laboratories
